Shown are actives, neighbours in structure and some others; about 21% of the full set was active somewhere.
CHX counter = counter-screen for Shiga toxin inhibitors: cycloheximide protein synthesis inhibition; 300,000 compounds, 12% hits; AID 2314; max response, %; cell reporter, cycloheximide protein synthesis inhibition counterscreen; in the data active = max response mostly above about 13%, no sharp cut-off; inactive = mostly below about 14%; note: read at 38.3 µM for the half of the compounds with a filed dose; 0% is about no effect
Pf growth 48h = P. falciparum growth inhibition at 48 hours (one generation); P. falciparum luciferase growth in erythrocytes, 48 h; Potency, µM (top dose mostly 28.7 µM), without a hit: at the top dose activity change, negative = inhibition, actives largely listed as inhibitors; 310,000 compounds, 5.9% hits; note: potency is the fitted concentration of half-maximal effect; % is set by controls: 0 for no effect and ±100 for the full control effect
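Here the parasites carry a stable luciferase gene and grow inside erythrocytes in Albumax-based RPMI medium with compound for one erythrocytic cycle. Activity is scored as loss of luminescent signal.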
HCMV inh = blocks human cytomegalovirus replication; activity change, negative = inhibition, % at 57.5 µM; 410,000 compounds, 4.5% hits; HFF cells, HCMV-luciferase reporter, 72 h; stronger effect = lower value; in the data active = activity change below about -60%; inconclusive = no clear call, values can overlap the other calls; inactive = above about -39%; note: % is set by controls: 0 for no effect and ±100 for the full control effect
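Compounds were evaluated in HFFs infected with an HCMV luciferase reporter virus (MOI 1 PFU/cell). Luciferase in lysates collected 72 h post infection served as the replication measure.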
HCV inhibitor = HCV inhibition; Huh7.5.1 HCVcc-Cre infection, luciferase reporter, 44 h; Potency, µM (titrated, usually from 41.8 µM), without a hit: top-dose activity change, negative = inhibition, usual class: inhibitors; 340,000 compounds, 3.4% hits; note: potency is the fitted concentration of half-maximal effect; % is set by controls: 0 for no effect and ±100 for the full control effect
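After 44 h co-culture of compound, cells and HCVcc-Cre (~0.5 moi), substrate is added for 15 min at room temperature and luciferase measured over 15 sec. Cells were seeded at 1,000/well and pre-cultured 4 h.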
Pf growth 96h = inhibits malaria parasite growth, 96 h | P. falciparum luciferase reporter growth, 96 h | Potency, µM (top dose mostly 28.7 µM), inactives show at the top dose activity change, negative = inhibition, hits mostly inhibitors | 320,000 compounds, 6.9% hits | AID 504834; note: potency is the fitted concentration of half-maximal effect; % is set by controls: 0 for no effect and ±100 for the full control effect
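Luminescence readout: decreased luciferase signal marks inhibited growth of reporter-expressing P. falciparum in infected red cells (2% hematocrit, 0.05% parasitemia final), exposed to compound two generations (96 h, 37 C, 5% CO2).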
Shiga toxin inh = Shiga toxin inhibition | Vero cells, Shiga toxin protein synthesis inhibition reporter | inhibition, % at 38.7 µM | 290,000 compounds, 9.2% hits; in the data active = inhibition mostly above about 28%, no sharp cut-off; inactive = mostly below about 43%; note: 0% is about no effect
* = called active by the depositor. Unless noted, calls come from the whole dose curve; as a rule, active = well fitted inhibition curve with a large enough effect; inconclusive = small, poorly fitted or top-dose-only effect, or another doubt; inactive = no such curve, though single readings can be large or run the other way.

Screening CC(=O)NC1CC2CCCC(C1)N2S(=O)(=O)c1cccc(F)c1 (stereo unspecified) returned CHX counter -3, HCMV inh 64, HCV inhibitor 12%, Pf growth 96h 8.3µM* and Shiga toxin inh -7.
CCOc1ccc(OCCC(=O)OCC(=O)NC2CCCCC2)cc1 was read as CHX counter 7, Pf growth 48h 21%, HCMV inh inconclusive, HCV inhibitor 10%, Pf growth 96h -27% and Shiga toxin inh -8.
Screening CC(=O)c1ccc(S(=O)(=O)N2CCN(CC(=O)Nc3ccccc3C(=O)NC3CC3)CC2)cc1 returned Pf growth 48h inconclusive, HCMV inh -6, HCV inhibitor -7% and Pf growth 96h inconclusive.
Screening Cc1ccc(-c2ccccc2NC(=O)CCl)o1 returned CHX counter 16*, Pf growth 48h inconclusive, HCMV inh 100, HCV inhibitor -27%, Pf growth 96h inconclusive and Shiga toxin inh 51.
For Cc1ccc(S(=O)(=O)n2cccc2/C=C/[N+](=O)[O-])cc1 the results were HCMV inh -98*.
`N#C/C(=C/c1ccc(-c2ccc(S(N)(=O)=O)cc2)o1)C(=O)Nc1ccccc1` gave CHX counter -2, Pf growth 48h -22%, HCMV inh -18, HCV inhibitor -27%, Pf growth 96h inconclusive and Shiga toxin inh -15.
O=C(CN(Cc1ccccc1)S(=O)(=O)c1ccc(Br)cc1)NCc1ccco1 was read as CHX counter 15, HCMV inh -17, HCV inhibitor -17%, Pf growth 96h inconclusive and Shiga toxin inh 25*.
For COc1cccc(N/C=C/C(=O)c2ccc(Br)cc2)c1 the results were HCMV inh 155 and HCV inhibitor 1%.
For Cc1cccc(CCNC(=O)COc2cc(=O)n(C)c3ccccc23)c1 the results were CHX counter -7, Pf growth 48h -11%, HCMV inh 10, HCV inhibitor -3%, Pf growth 96h 10µM* and Shiga toxin inh 2.
`CCC(C)COC(=O)C(C#N)c1nc2ccccc2nc1N1CCCCC1` (stereo unspecified) gave CHX counter -3, Pf growth 48h inconclusive, HCMV inh inconclusive, HCV inhibitor -28%, Pf growth 96h -99% and Shiga toxin inh -22.
`COc1cc(OC)c(Nc2nc3ccccc3c3nncn23)cc1Cl` gave HCMV inh 6.
For Cc1ccc(Cn2c(=O)n(Cc3ccco3)c(=O)c3oc4ccccc4c32)cc1 the results were HCMV inh 4.
For O=[N+]([O-])c1c2ccccc2cc2ccccc12 the results were Pf growth 48h 2.6µM*, HCV inhibitor inconclusive and Pf growth 96h inconclusive.
`Cc1ccccc1OCCC(=O)N(Cc1ccccc1)c1c(N)n(Cc2ccccc2)c(=O)[nH]c1=O` gave CHX counter -3, Pf growth 48h inconclusive, HCV inhibitor inconclusive, Pf growth 96h inconclusive and Shiga toxin inh 2.
COC(=O)c1ccccc1NC(=O)N1CCN(c2ccc(F)cc2)CC1 was read as CHX counter 1, Pf growth 48h -9%, HCMV inh -63*, HCV inhibitor -28%, Pf growth 96h 4.1µM* and Shiga toxin inh -20.
For O=C(NCCc1ccccc1)[C@@H]1CC=C[C@@H]2CCN(Cc3ccccc3)C(=O)[C@@H]21 the results were HCMV inh 28 and HCV inhibitor inconclusive.
Screening COc1cccc(NC(=O)c2cc([N+](=O)[O-])ccc2NC(=O)CNCC2CCCO2)c1 (stereo unspecified) returned CHX counter -2, Pf growth 48h inconclusive, HCMV inh 24, HCV inhibitor inconclusive, Pf growth 96h 29% and Shiga toxin inh -3.
`CN(C)S(=O)(=O)N1CCN(C(=O)c2cccc(Br)c2)CC1` gave CHX counter -2, HCMV inh 20, HCV inhibitor 6%, Pf growth 96h 45% and Shiga toxin inh -20.
Screening CCCNC(=O)Cn1sc2nc(C)cc(C)c2c1=O returned CHX counter -1, Pf growth 48h -3%, HCMV inh 5, HCV inhibitor -14%, Pf growth 96h -4% and Shiga toxin inh 15.
Screening CC(=O)c1cnc2cc(-c3cccc(Br)c3)nn2c1C returned CHX counter 39*, Pf growth 48h 130%, HCMV inh 16, HCV inhibitor -7%, Pf growth 96h inconclusive and Shiga toxin inh 91*.
Screening COc1cc(/C=C(\C#N)C(=O)Nc2ccc3c(c2)OCCO3)ccc1O returned CHX counter 33*, Pf growth 48h 59%, HCMV inh inconclusive, HCV inhibitor inconclusive, Pf growth 96h 2% and Shiga toxin inh 51*.
For N#Cc1cccc(C(=O)Nc2cccc(S(=O)(=O)N3CCCC3)c2)c1 the results were CHX counter 7, Pf growth 48h inconclusive, HCMV inh inconclusive, HCV inhibitor -18%, Pf growth 96h -50% and Shiga toxin inh 3.
For CCOc1cccc(C2Oc3nc(SC)nnc3-c3ccccc3N2C(C)=O)c1OC (stereo unspecified) the results were HCMV inh -4.
For CCc1cc(=O)oc2cc(OCc3ccc(C(=O)O)o3)ccc12 the results were CHX counter 15*, Pf growth 48h 92%, HCMV inh inconclusive, HCV inhibitor 20%, Pf growth 96h 67% and Shiga toxin inh 28.
CCOC(=O)C(CC)Sc1ncnc2sc3c(c12)CCCC3 (stereo unspecified) was read as HCMV inh -5.
For Fc1ccc(-c2nnc(Cc3nnc(-c4ccc(F)cc4)o3)o2)cc1 the results were CHX counter -6, Pf growth 48h inconclusive, HCMV inh 51, HCV inhibitor 5% and Shiga toxin inh -9.
`COc1ccc(-n2c(O)c(/C=N/NS(=O)(=O)c3cccc([N+](=O)[O-])c3)c3ccccc3c2=O)cc1OC` gave CHX counter -1, Pf growth 48h inconclusive, HCMV inh -8, HCV inhibitor 6%, Pf growth 96h inconclusive and Shiga toxin inh -18.
Screening COc1ccc(C(=O)Nc2cccc(C)c2)cc1 returned CHX counter 28*, Pf growth 48h inactive, HCMV inh 59, HCV inhibitor 1%, Pf growth 96h 176% and Shiga toxin inh 61*.
Screening CC(N=C1NS(=O)(=O)c2ccccc21)C(=O)NCc1ccncc1 (stereo unspecified) returned Pf growth 48h 0%, HCMV inh -6, HCV inhibitor 5% and Pf growth 96h 23%.
For CCN(C(=O)CSc1nc(-c2ccccc2)no1)c1cccc(C)c1 the results were HCMV inh -107*.

High-throughput results: PubChem BioAssay, National Center for Advancing Translational Sciences (NCATS)
